# Data: PubChem BioAssay (NCI)
# About 79,000 compounds went through this panel and 15% of them were active in at least one assay; those are over-represented in the sample as a whole. Calls of active or inactive are those of the source. No stated cut-off is given here; in the data, active means growth inhibition above about 70%; inactive means the rest.
# Experiment: NCI Yeast Anticancer Drug Screen. Data for the cln2 rad14 strain (AID 165);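 further: 0% = growth equal to vehicle treated cultures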
# Settings: S. cerevisiae cln2 rad14 strain, at 50.0 µM, stronger effect = higher value
# Procedure, shortened: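 Strain: cln2 rad14 yeast, altered in cell cycle control and DNA damage repair. Read-out: growth inhibition vs vehicle.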
row,SMILES,growth inhibition
1,Oc1cccnc1CN1CCCC1,1.7% (inactive)
2,O=C(NC(=S)N1CC=CCC1)c1ccccc1,-1.95% (inactive)
3,C=CCC(OC(C)=O)c1ccc(C(C)C)cc1 (stereo unspecified),-55.1% (inactive)
4,C=C1CC2(OC1=O)C(=O)N(C)c1ccc(I)cc12 (stereo unspecified),90.5% (active)
5,NC(=O)NCCO,-18.6% (inactive)
6,Oc1cc(O)c2c(c1)O[C@H](c1ccc(O)c(O)c1)[C@@H](O)C2,1.35% (inactive)
7,O=S(=O)(O)C(C(I)I)S(=O)(=O)O,-34.5% (inactive)
8,BrCc1cccc(C[P+](c2ccccc2)(c2ccccc2)c2ccccc2)c1,28.2% (inactive)
9,Cc1ccc(C)c(CCO)c1,-2.9% (inactive)
10,Cc1[nH]nc(C(N)=O)c1[N+](=O)[O-],-36.8% (inactive)
11,Clc1ccc(-c2noc(/C=C\c3ccccc3)n2)cc1,12.1% (inactive)
12,CCOC(=O)c1cc(C)[nH]c(=O)c1C#N,-5.1% (inactive)
13,Cc1[nH]n(-c2ccccc2)c(=O)c1C=NC(=S)C(N)=S,-19.1% (inactive)
14,COc1cc(C(=O)NC(=S)NCc2ccncc2)cc(OC)c1OC,-11.2% (inactive)
15,CCc1ccccc1C(=O)N(CC)CC,32% (inactive)
16,CCOC(=O)Nc1nccs1,-37% (inactive)
17,CCOC(=O)c1c(C)[nH]c(C)c1C=O,-1.15% (inactive)
18,CC(C)c1ccc(C(=O)OCCCl)cc1,-3.05% (inactive)

row,SMILES,growth inhibition
1,CCOC(=O)C1(N)CCCCC1,-9.85% (inactive)
2,C=CCS(C)(=O)=O,5.7% (inactive)
3,CN1C(=O)NC(c2ccc(Cl)cc2)(c2ccc(Cl)cc2)C1=O,-11.9% (inactive)
4,CC1(C)CC(=O)C=C(N)C1,14.2% (inactive)
5,CC(=O)C[n+]1ccc(C)cc1Sc1ccccc1C,4.4% (inactive)
6,O=C1NCC2CCCC1C2 (stereo unspecified),-40.9% (inactive)
7,Cc1cc(Cl)cc(Cc2cc(Cl)cc(C)c2O)c1O,29% (inactive)
8,Cc1ccc(S(=O)(=O)CCCl)cc1,-31.2% (inactive)
9,CC(=O)c1cccc(N(C)S(=O)(=O)c2ccc(C)cc2)c1,-31.2% (inactive)
10,C1CCc2onc(-c3noc4c3CCCCC4)c2CC1,-1.1% (inactive)
11,CC(=O)OCC1OC(n2cnc3c(=S)nc(N)[nH]c32)C(OC(C)=O)C1OC(C)=O (stereo unspecified),-12.4% (inactive)
12,N#CCCN1C(=O)CCC1C(=O)O (stereo unspecified),-6.15% (inactive)
13,C=CCOc1ccc(Cl)cc1Cl,4.6% (inactive)
14,Nc1c(O)c(S(=O)(=O)O)c(O)c2c1C(=O)c1ccccc1C2=O,30.9% (inactive)
15,Nc1cc2c(cc1Cl)C(=O)c1ccccc1C2=O,-63.6% (inactive)
16,CC(=O)c1cc(O)ccc1O,-11.1% (inactive)
17,CN(C)c1ccc(/C=C/C(=O)c2ccc(NC(N)=O)cc2)cc1,-51.6% (inactive)

# Experiment: NCI Yeast Anticancer Drug Screen. Data for the bub3 strain (AID 167)
# Settings: S. cerevisiae bub3 mutant strain, at 50.0 µM, stronger effect = higher value
# Procedure, shortened: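 Compounds were applied to a genetically altered yeast strain carrying a cell-cycle control defect. Growth inhibition was scored against vehicle-treated controls.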
row,SMILES,growth inhibition
1,Oc1cccnc1CN1CCCC1,-5.8% (inactive)
2,O=C(NC(=S)N1CC=CCC1)c1ccccc1,45.5% (inactive)
3,C=C(C)COc1ccc(C(C)(C)C)cc1,17.6% (inactive)
4,C=C1CC2(OC1=O)C(=O)N(C)c1ccc(I)cc12 (stereo unspecified),91.5% (active)
5,NC(=O)NCCO,-6.05% (inactive)
6,Oc1cc(O)c2c(c1)O[C@H](c1ccc(O)c(O)c1)[C@@H](O)C2,-6.45% (inactive)
7,O=S(=O)(O)C(C(I)I)S(=O)(=O)O,-6.85% (inactive)
8,BrCc1cccc(C[P+](c2ccccc2)(c2ccccc2)c2ccccc2)c1,38.5% (inactive)
9,Cc1ccc(C)c(CCO)c1,-21.4% (inactive)
10,Cc1[nH]nc(C(N)=O)c1[N+](=O)[O-],-6.7% (inactive)
11,Clc1ccc(-c2noc(/C=C\c3ccccc3)n2)cc1,8.7% (inactive)
12,CCOC(=O)c1cc(C)[nH]c(=O)c1C#N,4.55% (inactive)
13,Cc1[nH]n(-c2ccccc2)c(=O)c1C=NC(=S)C(N)=S,-54.4% (inactive)
14,COc1cc(C(=O)NC(=S)NCc2ccncc2)cc(OC)c1OC,34.2% (inactive)
15,CCc1ccccc1C(=O)N(CC)CC,-16.1% (inactive)
16,CCOC(=O)Nc1nccs1,-2.6% (inactive)
17,CCOC(=O)c1c(C)[nH]c(C)c1C=O,52.5% (inactive)
18,CC(C)c1ccc(C(=O)OCCCl)cc1,-4.2% (inactive)

row,SMILES,growth inhibition
1,CCOC(=O)C1(N)CCCCC1,13% (inactive)
2,C=CCS(C)(=O)=O,-0.8% (inactive)
3,CN1C(=O)NC(c2ccc(Cl)cc2)(c2ccc(Cl)cc2)C1=O,-8% (inactive)
4,CC1(C)CC(=O)C=C(N)C1,-4.7% (inactive)
5,CC(=O)C[n+]1ccc(C)cc1Sc1ccccc1C,-3.35% (inactive)
6,O=C1NCC2CCCC1C2 (stereo unspecified),-13.4% (inactive)
7,Cc1cc(Cl)cc(Cc2cc(Cl)cc(C)c2O)c1O,22.1% (inactive)
8,Cc1ccc(S(=O)(=O)CCCl)cc1,5.3% (inactive)
9,CC(=O)c1cccc(N(C)S(=O)(=O)c2ccc(C)cc2)c1,45.1% (inactive)
10,C1CCc2onc(-c3noc4c3CCCCC4)c2CC1,-21.4% (inactive)
11,CC(=O)OCC1OC(n2cnc3c(=S)nc(N)[nH]c32)C(OC(C)=O)C1OC(C)=O (stereo unspecified),11.1% (inactive)
12,N#CCCN1C(=O)CCC1C(=O)O (stereo unspecified),-3.1% (inactive)
13,C=CCOc1ccc(Cl)cc1Cl,6.65% (inactive)
14,Nc1c(O)c(S(=O)(=O)O)c(O)c2c1C(=O)c1ccccc1C2=O,34.9% (inactive)
15,Nc1cc2c(cc1Cl)C(=O)c1ccccc1C2=O,38.4% (inactive)
16,CC(=O)c1cc(O)ccc1O,-2.6% (inactive)
17,CN(C)c1ccc(/C=C/C(=O)c2ccc(NC(N)=O)cc2)cc1,-18% (inactive)
18,CCC(=O)Oc1ccc2ccccc2c1,17.4% (inactive)
